According to PubChem BioAssay:
A number with no mark means an inactive call. Active and inactive are the calls of the source.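 Rule for the calls, unless noted: active = mean inhibition above 46.5%, the solvent-only control mean plus 3 SD; inactive = the rest.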

Columns and labels:
[1] = tested on: transactivating tegument protein VP16 (Human herpesvirus 1); assay: VP16 transactivation reporter inhibitors, counter-screen for SRC2 inhibitor project, cell-based, luminescence, single concentration (AID 652007; in the data active = inhibition above about 36%); settings: cell-based VP16 transactivation luciferase reporter, at 8.9 µM, stronger effect = higher value
[2] = target: Nuclear receptor coactivator 2 (Homo sapiens) (UniProt Q15596); assay: SRC2 coactivator transcriptional activity inhibitors, confirmation, cell-based, luminescence, HEK293, triplicate (AID 652008); settings: HEK293 GAL4-SRC2 luciferase reporter, at 8.9 µM, stronger effect = higher value;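 note: 0% = DMSO-treated cells and 100% = Gossypol at 36 µM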
Sequence of Nuclear receptor coactivator 2 (Homo sapiens) (Q15596 whole entry, looked up, the tested form may be a part): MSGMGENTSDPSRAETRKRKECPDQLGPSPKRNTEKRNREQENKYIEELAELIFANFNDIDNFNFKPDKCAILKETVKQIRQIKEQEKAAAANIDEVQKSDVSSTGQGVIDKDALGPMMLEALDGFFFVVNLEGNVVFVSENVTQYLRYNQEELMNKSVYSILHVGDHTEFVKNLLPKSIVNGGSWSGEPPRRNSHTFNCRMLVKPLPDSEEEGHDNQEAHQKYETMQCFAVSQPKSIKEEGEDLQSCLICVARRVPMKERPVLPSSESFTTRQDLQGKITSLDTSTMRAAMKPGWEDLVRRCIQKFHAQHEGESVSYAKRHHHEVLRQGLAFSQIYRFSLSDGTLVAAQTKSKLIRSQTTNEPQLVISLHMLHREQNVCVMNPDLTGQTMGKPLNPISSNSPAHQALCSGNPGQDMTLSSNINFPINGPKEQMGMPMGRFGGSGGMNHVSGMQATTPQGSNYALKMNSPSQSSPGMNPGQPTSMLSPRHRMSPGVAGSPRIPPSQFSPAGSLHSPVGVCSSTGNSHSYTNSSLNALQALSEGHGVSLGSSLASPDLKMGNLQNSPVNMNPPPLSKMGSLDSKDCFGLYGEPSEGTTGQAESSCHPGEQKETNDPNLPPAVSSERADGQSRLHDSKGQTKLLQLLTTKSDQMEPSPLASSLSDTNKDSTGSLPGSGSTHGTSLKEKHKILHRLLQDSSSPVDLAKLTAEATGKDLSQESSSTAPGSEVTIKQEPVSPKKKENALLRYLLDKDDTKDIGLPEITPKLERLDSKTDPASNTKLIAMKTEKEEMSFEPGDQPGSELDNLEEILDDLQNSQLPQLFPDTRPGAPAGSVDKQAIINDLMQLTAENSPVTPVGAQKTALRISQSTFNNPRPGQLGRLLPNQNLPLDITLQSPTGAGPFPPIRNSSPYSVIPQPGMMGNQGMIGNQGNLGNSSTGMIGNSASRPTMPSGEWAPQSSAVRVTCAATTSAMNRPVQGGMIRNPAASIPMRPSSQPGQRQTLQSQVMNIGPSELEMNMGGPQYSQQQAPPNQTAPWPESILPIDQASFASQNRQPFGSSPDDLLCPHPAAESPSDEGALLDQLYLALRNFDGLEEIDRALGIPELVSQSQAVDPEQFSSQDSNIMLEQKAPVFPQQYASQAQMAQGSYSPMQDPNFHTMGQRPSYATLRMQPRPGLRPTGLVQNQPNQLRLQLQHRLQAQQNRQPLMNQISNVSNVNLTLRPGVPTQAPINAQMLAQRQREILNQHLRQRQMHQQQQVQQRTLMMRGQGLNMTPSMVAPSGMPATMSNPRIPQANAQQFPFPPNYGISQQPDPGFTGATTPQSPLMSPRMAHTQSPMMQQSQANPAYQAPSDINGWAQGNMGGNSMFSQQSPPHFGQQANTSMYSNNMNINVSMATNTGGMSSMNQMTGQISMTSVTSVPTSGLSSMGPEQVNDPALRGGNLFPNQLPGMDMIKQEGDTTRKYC

SMILES | inhibition [1] | inhibition [2]
COc1ccc([C@H]2CC(=O)C=C(c3ccc(Oc4ccccc4)cc3)C2)cc1OC | 10.7% | 15.4%
N#CCCN(C(=O)CCl)c1cccc(Cl)c1 | 28.7% | 62.8% (active)
C=C1CC2(OC1=O)c1ccccc1CCc1ccccc12 | 49.2% (active) | 29.7%
CCOC(=O)C1=C[C@@H](c2ccccc2)N(S(=O)(=O)c2ccc(C)cc2)[C@H]1c1ccc(F)cc1 | -7.61% | -5.87%
COCc1cc(N2CCN(C(=O)OC(C)(C)C)C[C@H]2C)ccc1N1CCS(=O)(=O)CC1 | 5.52% | 33.9%
COc1ccccc1-c1cc2nc(C)c(CCC(=O)NCc3ccco3)c(C)n2n1 | -5.98% | 17.5%
Cc1cccc(C)c1Nc1nnc(SC(C)C(=O)Nc2c(C)n(C)n(-c3ccccc3)c2=O)s1 (stereo not drawn) | -15.1% | -13.2%
C[C@@H]1CN([C@H](C)CO)C(=O)c2cc(NC(=O)Nc3ccc(C(F)(F)F)cc3)ccc2O[C@H]1CN(C)S(=O)(=O)c1ccccc1 | 18.9% | 32.9%
CC(C)(C)n1nc2c(c1NC(=O)c1cc([N+](=O)[O-])ccc1Cl)CS(=O)(=O)C2 | 25.2% | 47.5% (active)
COc1cccc(NC(=O)c2cc(Cl)nnc2Cl)c1 | 23.6% | 44%
COc1ccc(C(=O)C(CN2CCCC2)c2ccccc2)cc1 (stereo not drawn) | 0.75% | 40.2%
COc1ccc(-c2nc3ccccn3c2NC2CCCCC2)cc1SC1CCCCC1 | 17.4% | -1.51%
Cc1nc2cc(-c3ccccc3)nn2c(C)c1CCC(=O)NCc1ccco1 | -27.7% | 46.5% (active)
Cc1ccc(/C=C2\SC(=S)N(CCCC(=O)Nc3ccccc3C(=O)O)C2=O)cc1 | 40% (active) | 59.4% (active)
CC(=O)NCCOc1nc(N2CCCCC2)nc(N2CCCCC2)n1 | 0.94% | 12.1%
O=C(/C=C/c1cccnc1)/C=C/c1cccnc1 | 77.1% (active) | 5.81%
CCOC(=O)CN(C)C(=O)CCc1nnc(-c2ccc(-c3ccccc3)cc2)o1 | -17.7% | 19.8%
CCc1ccc(-c2nc(CS(=O)CC(=O)NCc3ccccc3)c(C)o2)cc1 (stereo not drawn) | -8.7% | 51.9% (active)
COc1ccc(S(=O)(=O)N/N=C\c2ccc3c(c2)OCO3)c(OC)c1 | 10.4% | 34.9%
CCCc1cc(=O)n2nc(N3CCC(C(=O)N4CCN(c5cccc(OC)c5)CC4)CC3)sc2n1 | -1.33% | 17.2%
O=C(CN1C(=O)c2ccccc2S1(=O)=O)c1ccccc1Cl | 37.8% (active) | 68.9% (active)
Oc1ccc(N=Nc2ccc3c(c2)OCCO3)c(O)c1 | -71.4% | 35.1%
OC[C@@H]1CN(Cc2ccc(-c3ccccc3)cc2)C[C@H](n2cnc3c(NCc4ccc(F)cc4)ncnc32)O1 | 20.8% | 22.9%

SMILES | inhibition [1] | inhibition [2]
CCOc1ccc(CN2CCNC(=O)C2CC(=O)NCCc2cnccn2)cc1 (stereo not drawn) | 10.4% | -23.9%
CN1c2ccccc2C(C)(C)C12C=Cc1cc(O)ccc1O2 (stereo not drawn) | -7.85% | 23.8%
CCCCCc1c(C)nc(N2CCc3ccccc32)[nH]c1=O | -17.3% | 14.9%
Cc1ccc(C)c(S(=O)(=O)N2CCN(C(=O)C3CCN(c4ncnc5sc(C)c(C)c45)CC3)CC2)c1 | 15.6% | 38.6%
CC(C)(C)c1ccc(Cn2c(=O)cnc3ccccc32)cc1 | 22.6% | 56.7% (active)
COc1ccc(C(=O)O/N=C(\N)c2ccccn2)cc1 | -70.2% | 30%
CC(=O)c1cccc(NC(=O)c2ccccc2N(C)S(=O)(=O)c2ccc(C)cc2)c1 | -5.87% | 0.15%
COc1ccc2c(c1)CCCN2C(=O)C1CCCN(S(=O)(=O)c2ccc(C(C)(C)C)cc2)C1 (stereo not drawn) | -3.95% | 15.7%
NS(=O)(=O)c1ccc(NC(=O)COc2ccc(C(=O)c3ccc(F)cc3)cc2)cc1 | -1.97% | -2.94%
CCOC(=O)[C@H]1[C@H]2COc3ccc(Br)cc3[C@@H]2N2C(=O)CN(Cc3ccco3)C(=O)[C@@]12C | 0.08% | -14.4%
CC(=O)Nc1ccc(NC(=O)c2ccc(-c3ccnn3C)c3ccoc23)cc1 | -6.57% | 26.4%
CCN(CC)CCNC(=O)c1ccc(NC(=O)c2ccc(S(=O)(=O)N3CCCC3)cc2)cc1 | -4.61% | -8.26%
CCOC(=O)[C@]12CCC=C1N(CCC1=CCCCC1)C(=O)[C@H](CC(=O)N1CCC(c3ccccc3)CC1)C2 | 1.35% | -24.7%
Cc1cc(C(=O)NNS(=O)(=O)c2cc(C(=O)O)ccc2Cl)c(C)n1-c1ccccc1 | 2.27% | 45.4%
Cc1cccc(N(Cc2cc(=O)[nH]c3ccccc23)C(=O)CCl)c1 | 42.4% (active) | 83% (active)
CC(=O)N1/C(=C/c2ccc(N(C)C)cc2)C(=O)c2ccccc21 | 13.3% | 72.6% (active)
CCOC(=O)c1ccccc1NC(=O)Cn1c(-c2nonc2N)nc2ccccc21 | -1.87% | 6.09%
CCOC(=O)c1ccc(-c2ccc(N3C(c4cccc(OC)c4)=Cc4ccc(F)cc4C3CC(C)=O)cc2)cc1F (stereo not drawn) | -0.77% | 21.3%
O=C(O)c1ccc(Oc2ccc(S(=O)(=O)c3ccc(C(=O)O)c(C(=O)O)c3)cc2)cc1 | -6.88% | -6.84%
O=C(CCc1nnc(C2CCCCC2)o1)N1CCC(Oc2cccnc2)CC1 | 1.02% | 4.42%
Cc1nc2ccccc2c2c1CC(C(C)(Cl)Br)O2 (stereo not drawn) | 5.15% | 29.1%
O=C(NCCCN1CCOCC1)c1cc(-c2ccc(Br)cc2)on1 | -7.7% | 13.1%
O=C(COC(=O)c1cccc(F)c1)Nc1cccc(S(=O)(=O)N2CCCCC2)c1 | 1.01% | 2.48%

SMILES | inhibition [1] | inhibition [2]
C=C1C(=O)O[C@@H]2C[C@@H](C)[C@@H]3C=CC(=O)[C@@]3(C)[C@@H](OC(C)=O)[C@H]12 | 96% (active) | 91% (active)
COCc1cc(C)[nH]c(=O)c1C(=O)NC12CC3CC(CC(C3)C1)C2 | 15.4% | -11%
O=C(NN1CCOCC1)c1ccco1 | -7.57% | -31.5%
CC(C)COc1ccc(C(=S)N2CCCC2)cc1 | -1.55% | 40.6%
CCn1ccnc1CNC(=O)C1CCC(=O)N(Cc2ccccc2F)C1 (stereo not drawn) | -4.87% | -23.7%
CC(C)(C)C(=O)Nc1nnc(CSCc2ccccc2F)s1 | -20.9% | 9.89%
Nn1c(SCC(=O)Nc2cccc3ccccc23)nnc1-c1cc(-c2ccc(Cl)cc2)n[nH]1 | 51% (active) | 15.4%
COc1ccc(C(=O)Nn2c(SCC(=O)N3CCC(C)CC3)nc3ccccc3c2=O)cc1 | 23.9% | 28.9%
O=C(CCCN1C(=O)/C(=C/c2ccc3c(c2)OCO3)SC1=S)Nc1ccc(C(=O)O)cc1 | 53.6% (active) | 36.2%
CCc1cccc(C)c1NC(=O)CSc1nnc(CCCOc2ccc(Cl)cc2Cl)n1C | -13.2% | -8.02%
Cc1cc(C)nc(NC(=O)c2c(F)c(F)c(F)c(C(=O)Nc3cc(C)cc(C)n3)c2F)c1 | 19.3% | 48.3% (active)
O=C(CCc1ccncc1)N1CCCC(Nc2ccc(F)c(F)c2)C1 (stereo not drawn) | -3.61% | -7.87%
COc1ccc(/C=C2\SC(=S)N(CCC(=O)N3CCCCC3CCO)C2=O)cc1 (stereo not drawn) | 1.26% | 26.7%
Cc1ccc(N(C)C(=O)c2cc(S(=O)(=O)N3CCCCC3)c[nH]2)cc1 | 1.11% | 15.4%
CC1(C(=O)NS(=O)(=O)Cc2ccccc2C(F)(F)F)CCN1C(=O)c1ccco1 (stereo not drawn) | 0.06% | -19.7%
O=S(=O)(C/C(=C/CO)S(=O)(=O)c1ccccc1)c1ccccc1 | 79.3% (active) | 67% (active)
O=C1CCCC/C1=C/Nc1ccc2c(c1)OCO2 | -58.7% | -65.5%
CCc1ccc(CNC(=O)c2cc3c(C)nc4ccccc4c3o2)cc1 | 20.6% | 10.3%
COc1ccc(-c2nnn(CC(=O)N(Cc3cccs3)C(C)C(=O)NCCC(C)C)n2)cc1OC (stereo not drawn) | -10.9% | 9.41%
CCOC(=O)C1CCCN(C(=O)CCNS(=O)(=O)c2ccc(Br)cc2)C1 (stereo not drawn) | 10.6% | -4.97%
Cc1cccc(C(=O)O/N=C(\N)c2ccccn2)c1 | -73.6% | -81.6%
NC(=O)c1ccsc1NC(=O)COC(=O)c1ccc([N+](=O)[O-])o1 | -4.1% | -22.5%
COc1cc(-c2nnc(-c3cc(-c4ccccc4)nc4ccccc34)o2)cc(OC)c1OC | -13.1% | -5.55%
